Screens: PubChem, several laboratories
The list is not random: actives were taken first. Their share in the collection is about 3.2%.
ANO1 block: blocks the mouse calcium-activated chloride channel TMEM16A; Q8BHY3; HEK293 TMEM16A/YFP iodide influx fluorescence, ionomycin; normalized B-score (activity score, 25-100; higher = stronger inhibition) at 10 µM; hit rate 1.2% among 310,000;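 active = ratio plate-corrected score three or more library SD toward inhibition, starting fluorescence score within five deviations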;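 note: score derived from kinetic fluorescence span divided by baseline fluorescence per well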
CHT inh: inhibits the human high affinity choline transporter; Q9GZV3; CHT-expressing cells, membrane potential dye, choline response; active compounds read low; B-score at 10 µM; hit rate 0.86% among 310,000;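 active = B-score over 3 SD under the library average, and starting fluorescence ratio not unusually high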;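 note: choline stimulus applied at its EC90 after an EC20 pre-addition; B-score computed on integrated fluorescence ratio after choline addition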
Target sequence (Q9GZV3 whole entry, looked up): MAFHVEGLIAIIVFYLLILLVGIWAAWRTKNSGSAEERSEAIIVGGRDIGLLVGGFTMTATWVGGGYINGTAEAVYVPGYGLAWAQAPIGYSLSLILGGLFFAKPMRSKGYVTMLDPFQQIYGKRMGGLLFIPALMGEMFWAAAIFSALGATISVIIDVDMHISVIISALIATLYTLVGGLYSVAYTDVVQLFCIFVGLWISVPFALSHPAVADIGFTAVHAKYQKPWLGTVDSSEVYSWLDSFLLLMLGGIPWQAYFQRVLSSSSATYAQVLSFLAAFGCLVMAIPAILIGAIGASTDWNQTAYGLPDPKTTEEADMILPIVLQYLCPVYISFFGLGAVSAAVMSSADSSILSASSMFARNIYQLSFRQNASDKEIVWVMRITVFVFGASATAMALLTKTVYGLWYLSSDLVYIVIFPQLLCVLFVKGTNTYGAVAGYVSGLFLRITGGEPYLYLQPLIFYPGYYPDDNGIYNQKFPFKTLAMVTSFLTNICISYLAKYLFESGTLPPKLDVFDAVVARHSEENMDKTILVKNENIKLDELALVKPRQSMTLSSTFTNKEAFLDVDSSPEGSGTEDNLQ
Rce1 inhib: blocks yeast Ras-converting enzyme. Q03530. yeast membranes, quenched prenylated peptide cleavage fluorescence. calls only. hit rate 0.27% among 290,000;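 active = fall in fluorescence gain of 50% or more versus controls, with final raw signal at or below 3038400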;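 note: plate controls were neutral control wells for no effect and wells lacking membranes for full effect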
TMEM16A act: mouse TMEM16A channel activation, primary screen; Q8BHY3; HEK293 TMEM16A/YFP-H148Q/I152L, iodide quench fluorescence; active compounds read low; B-score at 10 µM; hit rate 0.3% among 340,000;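 active = fluorescence-ratio B-score plate-corrected deviation score at least 3 library SD below zero, with starting fluorescence score within 5 deviations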;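 note: channel opened by trigger with iodide after compound preincubation; score built on the fluorescence ratio of max minus min over baseline; more negative score means more quench and so TMEM16A activation or potentiation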
CHT PAM: allosterically activates the human high affinity choline transporter; Q9GZV3; CHT-expressing cells, membrane potential dye, choline EC20; active compounds read high; LV-AA mutant CHT in HEK293 cells; B-score at 10 µM; hit rate 0.49% among 310,000; AID 488977;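 active = initial fluorescence not abnormally high and integrated response B-score, plate-corrected, over 3 SD above library mean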
Kir21 inh: inhibitors of mouse Kir2.1 inward-rectifier potassium channel; B-score at 10 µM; P35561; hit rate 0.85% among 310,000; HEK293-Kir2.1, FluxOR thallium flux fluorescence; active compounds read low;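 active = fluorescence ratio B-score at or below minus 3 SD of library scores, with starting-brightness B-score within 2 SD, cut at about -4.2 in these data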;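 note: channel flux triggered by added potassium and thallium sulfate stimulus; B-score of peak minus minimum fluorescence over baseline after thallium stimulus; more negative B-score means stronger Kir2.1 block with less thallium influx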
CHT act confirm: human CHT activation, confirmatory screen. activation, % at 10 µM. hit rate 91% among 2,500. CHT-expressing cells, membrane potential dye fluorescence (FDSS); % of choline EC20–EC90 response window; HEK293 expressing CHT LV-AA mutant; choline added at its EC20. AID 504833. shares compounds with CHT PAM;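 active = primary screen active, with duplicate mean activation above negative control mean plus 3 SD, cut at about 11% in these data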
HEK293 MP dye: counter-screen for CHT activators: effect in parental HEK293 cells; membrane potential dye fluorescence (FDSS); measured after EC20 choline addition; hit rate 62% among 2,500; ratio readout change at 10 µM, hits read low; shares compounds with CHT PAM;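 active = duplicate-averaged ratio beyond 3 SD from buffer wells, up or down, though filed actives are nearly all decreases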
Numbers without * were called inactive; i = inactive; x = no result shown; + = active, no number.

SMILES	ANO1 block	CHT inh	Rce1 inhib	TMEM16A act	CHT PAM	Kir21 inh	CHT act confirm	HEK293 MP dye
C=CCN1C(=O)c2ccc(C(=O)N(CC)CC(=O)Nc3ccc(OC)cc3)cc2C1=O	i	i	i	i	i	1.4	x	x
CCOC(=O)c1ccc2nc(C)cc(Nc3cccc(C(=O)O)c3)c2c1	i	i	i	x	i	-0.43	27*	-25*
CS(=O)(=O)N1CCN(c2ccc([N+](=O)[O-])c(NCCN3CCOCC3)c2)CC1	i	i	i	i	i	-1.2	32*	-40*
CCOc1ccc(-n2c(-c3ccccc3)c[n+]3c2CCCCC3)cc1	i	i	i	i	13*	-0.63	44*	i
O=S1(=O)CCOC[C@H](c2ccccc2)N1Cc1cccc(Cl)c1	i	i	i	i	i	-2.9	x	x
CC1(c2ccc(OC(F)F)cc2)NC(=O)N(CC(=O)N2c3ccccc3NC(=O)C2(C)C)C1=O (configuration not stated)	x	x	x	i	x	x	x	x
Cc1onc(-c2ccccc2)c1C(=O)N1CCN(c2ncccc2C(F)(F)F)CC1	i	i	i	i	i	-1.3	x	x
CCOc1ccc2c(c1)sc(N)[n+]2Cc1cc(C)cc2cccnc12	i	i	i	i	11*	-4.3*	52*	-34*
CCOC(=O)c1c(NC(C)=O)sc2c1CCN(Cc1ccccc1)C2	i	i	i	i	6.4*	1.9	40*	-60*
CS(=O)(=O)Nc1ccccc1C(=O)OCC(=O)N1CCC(c2ccccc2)=N1	x	x	x	i	x	x	x	x
CC1(c2ccccc2)NC(=O)N(CC(=O)NCC2CCCO2)C1=O (configuration not stated)	x	x	x	i	x	x	x	x
CC(=O)c1ccc(-n2cc(-c3ccc(C(C)(C)C)cc3)[n+]3c2SCCC3)cc1	i	i	i	i	7*	-2	25*	-45*
COc1ccc(-n2c(-c3ccc(F)cc3)cnc2SCC(=O)NCc2ccco2)cc1	i	i	i	i	i	-3.4	33*	i
Cc1c(C)n(CCc2ccccc2)c2ncnc(NCCCN(C)C)c12	i	i	i	i	i	-0.92	x	x
c1ccc2c(N3CCOCC3)nc(N3CCOCC3)nc2c1	i	i	i	i	12*	1.4	48*	-86*
CCCN(CCC)C(=O)c1oc2ccccc2c1NC(=O)Cc1cccc(OC)c1	i	i	i	i	16*	-0.21	29*	i
NS(=O)(=O)c1ccc(CNC(=O)c2cccnc2Cl)cc1	i	i	i	i	i	1.5	x	x
Cc1ccc(OCCn2c(=O)cnc3ccccc32)cc1	i	i	i	i	i	1.3	x	x
CCCn1c(NC(=O)CCS(=O)(=O)c2ccc(C)cc2)nc2ccccc21	i	i	i	i	i	-0.52	x	x
COc1ccc(-c2csc(N(CCCN(C)C)C(=O)c3cccs3)n2)cc1	i	i	i	i	i	0.39	36*	-43*
COc1cc(/C=N/Nc2nncc3ccccc23)cc(OC)c1OC	i	i	i	i	7.6*	-0.15	40*	-48*
COc1ccc(Cc2nnc(-c3cccc(C)c3)o2)cc1OC	i	i	i	i	i	-2.1	x	x
Cc1ccc2nc3c(c(Nc4ccc(O)cc4)c2c1)CCC3	i	i	i	i	i	0.46	x	x
COc1ccc(-n2nc(C(=O)NCC(=O)NCCCN3CC(C)CC(C)C3)c3ccccc3c2=O)cc1Cl (configuration not stated)	i	i	i	i	7.7*	-0.87	43*	-47*
O=C(c1ccccc1CCc1ccccc1)N1CCN(c2ccccn2)CC1	i	i	i	i	6.5*	-0.67	27*	i
SMILES	ANO1 block	CHT inh	Rce1 inhib	TMEM16A act	CHT PAM	Kir21 inh	CHT act confirm	HEK293 MP dye
COc1ccc(C(=O)NNC2=NCCCCC2)cc1	i	i	i	i	i	0.35	x	x
CCCCN(CCCNC(=O)c1ccc(CS(=O)(=O)c2c(Cl)cccc2Cl)o1)Cc1ccccc1	i	i	i	i	i	-4.1	44*	-42*
CCC(=O)c1ccc(-c2ccccc2)cc1	i	i	i	i	i	-0.53	x	x
COc1ccc(-c2cn3c(n2)CCC3)cc1	i	i	i	i	7.4*	-0.01	51*	-47*
COc1ccccc1C(=O)Nc1cccc2c1CCCC2	i	i	i	i	i	-1.3	x	x
COc1ccc(C2=NCCn3cccc32)c(OC)c1	i	i	i	i	i	0.43	43*	-49*
CCCn1c(-c2cccs2)nc2ccccc21	i	i	i	i	i	-0.43	x	x
CCN1C(=O)c2cccc3c(S(=O)(=O)NCCCN4CCOCC4)ccc1c23	i	i	i	i	7*	1.1	59*	-54*
N=c1c2c3c(sc2ncn1CCCO)CCCC3	i	i	i	i	9.5*	-0.47	26*	-56*
CCOc1ccc(OCC(=O)OCC(=O)NNC(=O)c2ccc([N+](=O)[O-])cc2)cc1	i	i	i	i	i	0.06	x	x
Cc1nn2c(NCCN(C)C)c3c(nc2c1-c1ccccc1)CCCC3	i	i	+	i	i	-2.6	11*	-51*
Cc1cc2nccc(-c3ccc(Cl)cc3Cl)n2n1	i	i	i	i	i	-0.14	x	x
